Screens as filed in PubChem BioAssay.
Compounds with a hit are over-represented: about 4.2% of the library has one in this group of screens.
NALP1 yeast inh: blocks the NALP1 inflammasome reconstituted in yeast | inhibition, % at 10 µM | S. cerevisiae NALP1/ASC/caspase-1 growth, X-gal OD620, 72 h | AID 2071 | 280,000 tested, 0.61% active; in the data active means inhibition mostly above about 24%, no sharp cut-off; inactive means mostly below about 32%
NLRP3 yeast inh: blocks the NALP3 inflammasome reconstituted in yeast. Yeast reconstituted NLRP3/ASC/caspase-1, beta-gal luminescence, 24 h. inhibition, % at 10 µM. 330,000 tested, 0.39% active. AID 2825;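 active means inhibition of 50% or more; inactive means inhibition below 50%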;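 further: plate controls were induced DMSO wells for no effect and uninduced yeast grown without galactose for full effect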
V-ATPase pHluor: yeast V-ATPase proton transport regulation by pHLuorin | 350,000 tested, 0.37% active | response, % at 10 µM | S. cerevisiae, pHLuorin cytosolic pH fluorescence; in the data active means response mostly above about 7.3%, no sharp cut-off; inactive means mostly below about 5.4%; further: actives read high
tim10-1 inh: inhibits growth of tim10-1 mutant yeast | S. cerevisiae tim10-1 ts strain growth, BacTiter-Glo, 24 h | inhibition, % at 20 µM | 330,000 tested, 2.2% active | AID 463190;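 active means inhibition of at least 40%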;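 further: mutant grown at 25 °C; 0% = DMSO wells with yeast and 100% = wells holding no yeast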
TIM10 inh: inhibits growth of TIM10 yeast strain; S. cerevisiae TIM10 strain growth, BacTiter-Glo luminescence, 24 h; inhibition, % at 10 µM; 330,000 tested, 1.4% active; AID 463195;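 active means inhibition of 40% or more at the single tested concentration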;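 further: wild-type TIM10 isogenic control strain grown at permissive 25 °C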
tim23-1 inh: tim23-1 yeast growth inhibition; S. cerevisiae tim23-1 growth, BacTiter-Glo luminescence, 24 h; inhibition, % at 20 µM; 330,000 tested, 1.3% active;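 active means growth inhibition of the mutant yeast at or above 50%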;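 further: temperature-sensitive mutant grown at 25 °C; plate controls were DMSO-treated mutant yeast for no effect and medium wells lacking yeast for full effect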
tim10-1 confirm: confirmation of tim10-1 mutant yeast growth inhibitors; shares compounds with tim10-1 inh; S. cerevisiae tim10-1 ts strain growth, BacTiter-Glo, 24 h; inhibition, % at 20 µM; 7,400 tested, 56% active; AID 463213;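 active means inhibition of yeast growth at or above a set limit in either of two repeat tests at 20 µM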;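 further: tim10-1 mutant grown at permissive 25 °C to find synthetic lethal compounds; 0% = DMSO yeast wells and 100% = medium wells without yeast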
tim10 confirm: confirmation of TIM10 yeast growth inhibitors; 4,600 tested, 63% active; AID 463215; inhibition, % at 10 µM; S. cerevisiae tim10 strain growth, BacTiter-Glo luminescence, 24 h; shares compounds with TIM10 inh;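 active means inhibition of yeast growth at or above a set limit in either of two replicates at 10 µM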;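 further: this counterscreen used the strain with wild-type TIM10; 0% = yeast with DMSO and 100% = medium wells lacking yeast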
tim23-1 confirm: tim23-1 yeast growth inhibition, confirmed; shares compounds with tim23-1 inh; S. cerevisiae tim23-1 growth, BacTiter-Glo luminescence, 24 h; inhibition, % at 20 µM; 4,400 tested, 83% active; AID 463218;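 active means inhibition above about 39% in either of two replicate wells at 20 µM, limit read from the data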;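 further: temperature-sensitive tim23-1 mutant grown at 25 °C; 0% = DMSO wells with yeast and 100% = medium wells without yeast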
An asterisk follows results filed as active; x = not tested or not shown.

SMILES	NALP1 yeast inh	NLRP3 yeast inh	V-ATPase pHluor	tim10-1 inh	TIM10 inh	tim23-1 inh	tim10-1 confirm	tim10 confirm	tim23-1 confirm
CCOC(=O)C1=C(C)N(C)C(=S)N(C)C1c1ccc(OC)cc1 (centres undefined)	1.3	-3.6	6.7	31.9	12.6	23.1	x	x	x
CC(=O)C(C)Oc1cc(C)cc2oc(=O)c(C)c(C)c12 (centres undefined)	3.3	34.9	-2.9	-0.3	-9.3	-13.4	x	x	x
O=c1/c(=C/c2cccc3ccccc23)sc2ncnn12	-7.3	3.1	-1.5	46.2*	16.0	68.7*	18.9	x	73.6*
N#CC(c1ccccc1)c1cnccn1 (centres undefined)	x	12.7	0.8	-8.6	-9.8	2.0	x	x	x
CC1CCCCN1S(=O)(=O)c1ccc(NC(=O)c2cccs2)cc1 (centres undefined)	1.5	-1.4	-3.4	53.7*	50.8*	54.3*	47.5*	52.0*	70.8*
COc1ccc(-c2ocnc2C(=O)Nc2ccc(N3CCOCC3)cc2N2CCOCC2)cc1OC	0.2	15.8	-4.3	18.1	14.2	16.9	x	x	x
O=C(Nc1cccc(C(F)(F)F)c1)C(SCCO)c1ccccc1 (centres undefined)	17.6	4.6	1.7	14.2	12.4	20.3	x	x	x
COc1ccc2c(c1)N(C(=O)CN1C(=O)C3CCCCC3C1=O)C(C)(C)C=C2C (centres undefined)	-0.9	3.7	-1.7	51.1*	32.7	52.7*	46.4*	x	52.4*
Cc1ccc(C)c(CSC2=NCCN2C(=O)Cc2ccc([N+](=O)[O-])cc2)c1	18.8	8.6	1.2	28.1	8.6	9.0	x	x	x
CC1CCN(S(=O)(=O)N2CCC(C(=O)NCc3ccc4c(c3)OCO4)CC2)CC1	28.0	11.3	3.6	29.5	-5.7	14.4	x	x	x
O=C(c1ccc(C(F)(F)F)cc1)N1CCC(=O)N(C(CO)Cc2ccccc2)CC1 (centres undefined)	x	-16.5	6.1	13.8	-4.6	-5.2	x	x	x
COCCCNc1nc(-c2ccc(Cl)cc2)nc2ccccc12	36.3*	25.9	4.1	45.6*	27.2	58.8*	33.7*	x	54.0*
Cc1ccccc1C(=O)O/N=C(\N)Cc1cccs1	15.3	23.0	-1.8	67.2*	89.5*	77.4*	69.7*	69.5*	80.5*
COc1ccc(/C=C\C(=O)c2c(O)ccc3c(C)cc(=O)oc23)cc1	41.0	15.5	-4.4	51.8*	37.3	53.3*	36.3*	x	51.0*
COc1ccc(C2/C=C\CN(C(=O)Nc3ccc(C(F)(F)F)cc3)CC(=O)N2Cc2ccc(F)cc2)cc1 (centres undefined)	5.2	19.7	7.4	49.5*	47.3*	53.4*	38.4*	27.0	47.8*
Clc1cccc(Cl)c1/C=C/c1nc2ccccc2[nH]1	10.2	37.7	-0.5	44.7*	65.3*	84.8*	33.9*	52.8*	88.0*
O=C(Nc1ncc(Cc2ccccc2)s1)c1cccs1	6.3	40.1	-1.2	51.1*	51.9*	72.1*	49.8*	60.6*	51.5*
O=S(=O)(c1ccc2oc(=S)[nH]c2c1)N1CCOCC1	x	13.2	-2.8	5.6	3.7	2.3	x	x	x
O=C(c1cc2ccccc2oc1=O)N(Cc1ccccc1)CC1CCCO1 (centres undefined)	-2.9	-5.8	2.9	13.5	17.0	19.4	x	x	x
CCN(CC)C(=O)CSc1nc2ccccc2c(=O)[nH]1	19.9	-2.7	-0.5	5.0	9.8	8.9	x	x	x
COC(=O)N/N=C/c1sc(N2CCCCC2)nc1-c1cccs1	28.0	13.4	-6.0	45.4*	33.4	53.1*	32.5*	x	47.0*
O=C(O)c1cccc(N/N=C/c2cc(Br)cc(Br)c2O)c1	18.5	-0.7	7.6	49.2*	25.8	77.8*	42.2*	x	74.2*
C/C(=N\NC(=S)Nc1cc(S(=O)(=O)N2CCOCC2)ccc1Cl)c1ccccc1F	20.6	30.8	3.1	40.5*	43.7*	60.9*	36.6*	-9.3	42.0*
Cc1ccc(N=C(NOC(=O)c2ccccc2)c2nonc2N)c(C)c1	5.8	11.7	-4.1	46.1*	48.8*	56.6*	49.1*	40.0*	40.9*
C=C(CC)C(=O)c1ccc(OCC(=O)O)c(Cl)c1Cl	78.2*	11.7	0.5	64.8*	54.2*	67.8*	54.8*	56.9*	88.8*
SMILES	NALP1 yeast inh	NLRP3 yeast inh	V-ATPase pHluor	tim10-1 inh	TIM10 inh	tim23-1 inh	tim10-1 confirm	tim10 confirm	tim23-1 confirm
O=C1CC(c2ccccc2)CC(O)=C1C=Nc1ccccc1 (centres undefined)	29.1	26.4	2.7	24.4	-8.7	25.1	x	x	x
CCOc1cccc(CNc2ccc(O)cc2)c1OCc1ccc(Cl)cc1Cl	11.0	4.9	-1.4	41.6*	33.3	61.8*	35.2*	x	54.2*
Clc1ncnc2scc(C3COc4ccccc4O3)c12 (centres undefined)	-31.1	15.9	2.9	52.7*	29.9	51.5*	31.4	x	30.5
Cc1ccc(F)cc1NC(=O)C1CCCN(c2ncccn2)C1 (centres undefined)	35.5	12.8	8.4	16.0	-16.9	-3.5	x	x	x
O=C1Nc2ccccc2/C1=N\N=C\C1=C(N2CCOCC2)C(=C\c2ccccc2)/CC1	9.8	-5.6	3.2	61.2*	46.5*	58.5*	51.7*	36.1*	50.6*
COc1ccc(/C=N/Nc2nc(-c3cccc(S(=O)(=O)N4CCCC4)c3)cs2)c(OC)c1	27.0	18.3	3.8	26.8	16.9	22.4	x	x	x
Nc1cccc2c1C(=O)N(C(=O)/C=C/c1cccc(F)c1)C2=O	39.4	-11.0	-4.8	69.4*	50.2*	81.9*	59.3*	39.5*	86.7*
O=C(c1cccs1)N1CCN(c2cc(Cl)ccc2Cl)CC1	3.9	-0.6	6.2	38.1	14.9	50.0	x	x	37.0
Cc1ccc(Nc2cc(C)nc(-c3ccccc3)n2)cc1	12.4	18.8	3.0	42.4*	39.2	51.2*	32.9*	x	58.4*
N#CC1=C(N)OC2=C(C(=O)CCC2)C12C(=O)N1CCCc3cccc2c31 (centres undefined)	3.1	13.4	-2.3	5.9	-17.4	3.7	x	x	x
Cc1nn(C2CCS(=O)(=O)C2)c(C)c1CN(C)C(=O)c1ccc(S(=O)(=O)N(C)C)cc1 (centres undefined)	x	15.4	0.4	-3.0	2.9	-1.3	x	x	x
COc1cc(OC)cc(C(=O)Nc2nnc(NC(=S)Nc3ccccc3)s2)c1	3.6	18.2	-0.1	17.7	20.3	9.3	x	x	x
CCN1CCN(C(=S)Nc2cccc(Cl)c2)CC1	-7.0	-4.4	5.1	8.0	7.9	6.0	x	x	x
Nc1ccc2nc(SCC(=O)c3ccccc3)sc2c1	x	37.6	2.0	20.4	15.4	15.8	x	x	x
O=C(C1CCC(Cn2c(=O)[nH]c3ccccc3c2=O)CC1)N1CCN(c2ccccc2)CC1 (centres undefined)	21.4	22.1	1.5	27.3	2.3	3.1	x	x	x
